# Results taken from PubChem BioAssay (NCATS).
# Values without a mark were called inactive. Records with an inconclusive call do not appear. Where a call stands in place of a potency, no number is given. Calls of active or inactive are those of the source. Unless noted, calls come from the whole dose curve; as a rule, active = well fitted curve in the direction sought with a large enough effect; inconclusive = small, poorly fitted or top-dose-only effect, or another doubt; inactive = no such curve, though single readings can be large; an effect the other way counts as inactive or inconclusive.
# Assays:
# [1] = Validation of Assay for Modulators of Lamin A Splicing (AID 1459; active = well fitted curve in the direction sought with a large enough effect in the signal ratio; the % refers to the signal ratio;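 note: cells exposed to compound for two days before reading; ratio rise marks activators and ratio drop marks inhibitors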)
# Method in brief: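 Splicing correction is reported by an EGFP-containing lamin A minigene in stably transfected S3 HeLa cells, while DsRed2 controls for viability and nonspecific signal. Cells are exposed to compounds for 48 hrs before the GFP over RFP ratio is taken.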
# [2] = target: DNA repair nuclease/redox regulator APEX1 (Homo sapiens) (UniProt P27695); assay: qHTS Validation Assay for Inhibitors of the Human Apurinic/apyrimidinic Endonuclease 1 (APE1) (AID 1705;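 note: TAMRA fluorescence gain over two minutes as APE1 cuts a quenched THF abasic duplex; series mostly up to about 57 µM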)
# Sequence of DNA repair nuclease/redox regulator APEX1 (Homo sapiens) (P27695 whole entry, looked up): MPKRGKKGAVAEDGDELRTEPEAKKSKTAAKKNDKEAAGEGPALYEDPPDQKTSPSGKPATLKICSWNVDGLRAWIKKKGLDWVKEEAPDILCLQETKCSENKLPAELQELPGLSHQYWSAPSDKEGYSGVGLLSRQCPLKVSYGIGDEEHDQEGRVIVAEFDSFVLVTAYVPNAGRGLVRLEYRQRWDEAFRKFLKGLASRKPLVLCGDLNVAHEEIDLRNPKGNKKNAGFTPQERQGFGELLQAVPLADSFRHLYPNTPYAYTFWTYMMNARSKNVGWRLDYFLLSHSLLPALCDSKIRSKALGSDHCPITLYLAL
# Method in brief: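 Endonuclease activity of human APE1 is followed as dequenching when the enzyme incises a tetrahydrofuran abasic site in a short duplex labelled 5'-TAMRA/3'-BHQ-2 (50 nM final), after 15 min enzyme–compound preincubation at room temperature.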
# [3] = Counterscreen for APE1 Inhibitors: Fluorescent Dye Displacement Validation Assay (AID 1707)
# Method in brief: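 Thiazole Orange displacement from dsDNA: 250 nM ThO with 50 nM TAMRA-labelled abasic-site (tetrahydrofuran) duplex in 50 mM Tris-HCl pH7.5, 50mM NaCl, 2 mM MgCl2, 0.01% Tween-20. Loss of endpoint fluorescence (ex 480 nm, em 540 nm) flags DNA binders.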
# [4] = target: Endonuclease 4 (Escherichia coli (strain K12)) (UniProt P0A6C1); assay: Counterscreen for APE1 Inhibitors: qHTS Validation Assay for Inhibitors of Endonuclease IV (AID 1708)
# Method in brief: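 2 nM enzyme was preincubated with compounds for 15 min at room temperature in 50 mM Tris-HCl pH 7.5, 50 mM NaCl, 2 mM MgCl2, 1 mM DTT, 0.01% Tween-20. 50 nM THF-abasic TAMRA/BHQ-2 duplex substrate started the reaction.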
# [5] = qHTS for differential inhibitors of proliferation of Plasmodium falciparum line 7G8 (AID 1815);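 note: potency is the fitted concentration of half-maximal effect; parasite growth measured after three days of incubation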
# [6] = qHTS for differential inhibitors of proliferation of Plasmodium falciparum line GB4 (AID 1816); details: Potency: Plasmodium falciparum GB4 proliferation inhibition;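 note: potency is the fitted concentration of half-maximal effect; parasite growth measured after 72 h incubation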
# [7] = qHTS for differential inhibitors of proliferation of Plasmodium falciparum line 3D7 (AID 1876); note: potency is the fitted concentration of half-maximal effect
# [8] = qHTS for differential inhibitors of proliferation of Plasmodium falciparum line W2 (AID 1883); details: Potency: Plasmodium falciparum W2 proliferation inhibition;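 note: potency is the fitted concentration of half-maximal effect; parasites grown with compound for 72 h before lysis and staining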
# [9] = qHTS for differential inhibitors of proliferation of Plasmodium falciparum line HB3 (AID 1886); details: Potency: Plasmodium falciparum HB3 proliferation inhibition;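 note: potency is the fitted concentration of half-maximal effect; parasites grown with compound for 72 h before SYBR Green readout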
# [10] = target: Ferritin light chain (Equus caballus) (UniProt P02791); assay: qHTS Validation Assay for Identification of Novel General Anesthetics (AID 2323); note: series mostly up to about 77 µM
# Sequence of Ferritin light chain (Equus caballus) (P02791 2-175 limits assumed): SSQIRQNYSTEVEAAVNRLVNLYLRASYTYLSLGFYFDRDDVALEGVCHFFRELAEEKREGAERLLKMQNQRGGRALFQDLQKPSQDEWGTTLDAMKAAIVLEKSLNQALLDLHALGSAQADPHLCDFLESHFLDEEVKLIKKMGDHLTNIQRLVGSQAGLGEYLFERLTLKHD
# Method in brief: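 Apoferritin from horse spleen (10 uM) was mixed with 1-aminoanthracene at 50% saturation in PBS, then compounds were added. After 10 min at room temperature, fluorescence was read (ex 380 nm, em 535 nm) and normalized to free-probe and complex controls.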
# [11] = target: ATP-dependent DNA helicase Q1 (Homo sapiens) (UniProt P46063); assay: qHTS Validation Assay for Inhibitors of RecQ-Like Dna Helicase 1 (RECQ1) (AID 2353)
# Sequence of ATP-dependent DNA helicase Q1 (Homo sapiens) (P46063 whole entry, looked up): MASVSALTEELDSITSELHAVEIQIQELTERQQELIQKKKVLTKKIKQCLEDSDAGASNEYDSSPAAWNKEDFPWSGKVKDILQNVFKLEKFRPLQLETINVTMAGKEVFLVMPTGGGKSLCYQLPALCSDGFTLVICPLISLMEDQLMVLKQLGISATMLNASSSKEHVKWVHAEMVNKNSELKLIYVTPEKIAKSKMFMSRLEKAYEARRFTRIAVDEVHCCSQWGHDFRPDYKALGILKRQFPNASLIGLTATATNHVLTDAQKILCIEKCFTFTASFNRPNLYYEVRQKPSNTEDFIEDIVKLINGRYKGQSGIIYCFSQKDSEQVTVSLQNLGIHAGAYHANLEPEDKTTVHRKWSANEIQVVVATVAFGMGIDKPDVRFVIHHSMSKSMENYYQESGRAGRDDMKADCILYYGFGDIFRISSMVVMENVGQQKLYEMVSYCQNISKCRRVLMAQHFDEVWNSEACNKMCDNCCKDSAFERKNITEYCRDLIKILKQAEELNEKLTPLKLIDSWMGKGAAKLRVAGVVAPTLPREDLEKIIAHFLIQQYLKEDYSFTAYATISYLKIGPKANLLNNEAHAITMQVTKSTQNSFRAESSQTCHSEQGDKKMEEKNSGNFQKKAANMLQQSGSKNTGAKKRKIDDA
# Method in brief: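 50 nM RECQ1T1 preincubated 15 min with compound in Tris pH 8.0 buffer with MgCl2, DTT, Tween-20 and 2.5 ug/ml poly(dI-dC); started with 200 nM TAMRA/BHQ-2 forked duplex and 2 mM ATP. Unwinding read as fluorescence (525/598 nm), two reads 2 h apart.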
# [12] = target: RecQ-like DNA helicase BLM (Homo sapiens) (UniProt P54132); assay: qHTS Validation Assay for Inhibitors of Bloom's syndrome helicase (BLM) (AID 2364)
# Sequence of RecQ-like DNA helicase BLM (Homo sapiens) (P54132 whole entry, looked up): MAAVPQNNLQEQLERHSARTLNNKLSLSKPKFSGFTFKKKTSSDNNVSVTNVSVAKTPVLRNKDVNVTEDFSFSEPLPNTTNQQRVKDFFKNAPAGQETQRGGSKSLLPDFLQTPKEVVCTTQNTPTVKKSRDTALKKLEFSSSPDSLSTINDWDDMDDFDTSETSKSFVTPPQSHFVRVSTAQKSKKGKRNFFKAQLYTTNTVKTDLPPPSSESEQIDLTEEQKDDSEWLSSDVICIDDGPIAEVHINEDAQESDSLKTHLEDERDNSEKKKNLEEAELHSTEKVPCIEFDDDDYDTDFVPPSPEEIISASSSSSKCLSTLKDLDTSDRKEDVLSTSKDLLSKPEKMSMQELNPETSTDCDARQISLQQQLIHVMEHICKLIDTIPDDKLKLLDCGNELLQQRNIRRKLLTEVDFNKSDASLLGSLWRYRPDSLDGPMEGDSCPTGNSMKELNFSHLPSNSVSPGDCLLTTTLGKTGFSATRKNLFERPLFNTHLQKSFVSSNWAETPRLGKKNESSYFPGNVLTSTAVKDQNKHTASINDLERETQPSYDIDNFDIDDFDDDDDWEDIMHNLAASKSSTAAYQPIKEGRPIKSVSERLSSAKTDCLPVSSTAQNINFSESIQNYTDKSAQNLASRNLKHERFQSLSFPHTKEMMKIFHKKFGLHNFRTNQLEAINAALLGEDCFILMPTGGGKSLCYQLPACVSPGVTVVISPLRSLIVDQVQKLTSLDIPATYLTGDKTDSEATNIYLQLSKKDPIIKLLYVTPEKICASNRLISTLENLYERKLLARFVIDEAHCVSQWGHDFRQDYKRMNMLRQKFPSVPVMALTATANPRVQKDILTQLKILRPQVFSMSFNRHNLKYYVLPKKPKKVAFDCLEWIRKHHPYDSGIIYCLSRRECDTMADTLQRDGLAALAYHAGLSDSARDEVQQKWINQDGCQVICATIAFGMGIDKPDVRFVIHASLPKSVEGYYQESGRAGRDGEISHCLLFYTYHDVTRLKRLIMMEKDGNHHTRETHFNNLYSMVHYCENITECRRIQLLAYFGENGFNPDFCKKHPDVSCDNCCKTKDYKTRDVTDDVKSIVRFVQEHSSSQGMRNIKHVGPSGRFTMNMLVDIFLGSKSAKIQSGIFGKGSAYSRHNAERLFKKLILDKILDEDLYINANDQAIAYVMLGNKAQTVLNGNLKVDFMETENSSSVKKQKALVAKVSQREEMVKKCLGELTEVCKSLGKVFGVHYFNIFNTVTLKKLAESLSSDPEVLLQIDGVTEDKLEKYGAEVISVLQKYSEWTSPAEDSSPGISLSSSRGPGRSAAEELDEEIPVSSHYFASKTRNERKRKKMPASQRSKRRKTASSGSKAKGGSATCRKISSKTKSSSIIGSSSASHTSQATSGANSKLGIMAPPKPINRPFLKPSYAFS
# Method in brief: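 BLM 50 nM in 25 mM Tris-HCl pH 8.0, 5 mM NaCl, 2 mM MgCl2, 1 mM DTT, 0.01% Tween-20, 2.5 ug/ml poly(dI-dC); 15 min cpd preinc, RT. Start: 200 nM forked DNA + 2 mM ATP (final). TAMRA read, 2 reads 2 h apart.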
# [13] = Validation screen for small molecules that induce DNA re-replication in MCF 10A normal breast cells (AID 463097); note: nearly all actives have a fitted effect of over 60% in size
# Method in brief: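 DNA re-replication was detected as a rise in nuclei with elevated Hoechst fluorescence after a 48 hr compound exposure of MCF 10A cells at 37 C.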
# [14] = target: M-phase phosphoprotein 8 (Homo sapiens) (UniProt Q99549); assay: qHTS Validation Assay for Inhibitors for MPP8 Chromodomain Interactions with Methylated Histone Tails (AID 488949);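 note: AlphaScreen signal from MPP8 chromodomain bound to biotinylated H3K9me3 peptide; top concentration of the series differs between compounds; nearly all actives have a fitted effect of over 55% in size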
# Sequence of M-phase phosphoprotein 8 (Homo sapiens) (Q99549 whole entry, looked up): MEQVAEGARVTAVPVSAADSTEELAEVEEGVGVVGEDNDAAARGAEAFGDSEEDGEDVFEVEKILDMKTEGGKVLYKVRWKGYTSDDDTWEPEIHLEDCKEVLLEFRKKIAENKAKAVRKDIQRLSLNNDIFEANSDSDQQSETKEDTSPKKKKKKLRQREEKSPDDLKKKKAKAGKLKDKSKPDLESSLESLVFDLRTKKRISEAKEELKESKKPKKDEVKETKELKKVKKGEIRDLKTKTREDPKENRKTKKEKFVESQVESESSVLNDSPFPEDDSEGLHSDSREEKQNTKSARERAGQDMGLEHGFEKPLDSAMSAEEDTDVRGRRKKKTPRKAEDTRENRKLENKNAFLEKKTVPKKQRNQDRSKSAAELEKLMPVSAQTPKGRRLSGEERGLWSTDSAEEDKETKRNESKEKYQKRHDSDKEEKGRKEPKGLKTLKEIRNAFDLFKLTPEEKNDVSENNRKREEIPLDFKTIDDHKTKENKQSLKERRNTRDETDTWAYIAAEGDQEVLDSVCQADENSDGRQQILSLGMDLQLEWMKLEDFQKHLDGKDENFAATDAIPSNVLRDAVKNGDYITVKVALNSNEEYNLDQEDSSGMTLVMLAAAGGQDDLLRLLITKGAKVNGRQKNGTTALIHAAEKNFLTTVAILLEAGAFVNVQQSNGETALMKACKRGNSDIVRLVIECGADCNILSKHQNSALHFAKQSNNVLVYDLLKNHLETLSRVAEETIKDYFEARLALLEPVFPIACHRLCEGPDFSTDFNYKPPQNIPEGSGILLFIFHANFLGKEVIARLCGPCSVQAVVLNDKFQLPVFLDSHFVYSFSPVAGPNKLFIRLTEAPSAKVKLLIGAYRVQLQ
# Method in brief: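 Disruption of the preformed MPP8–trimethyl-H3K9 peptide complex (both 50 nM, 30 min, RT) is measured after 30 min compound exposure, using AlphaScreen proximity beads; aurintricarboxylic acid titration serves as plate control.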
# [15] = target: Thyrotropin receptor (Homo sapiens) (UniProt P16473); assay: qHTS Assay for Antagonists of the Thyroid Stimulating Hormone Receptor (AID 488980); note: series mostly up to about 58 µM
# Sequence of Thyrotropin receptor (Homo sapiens) (P16473 whole entry, looked up): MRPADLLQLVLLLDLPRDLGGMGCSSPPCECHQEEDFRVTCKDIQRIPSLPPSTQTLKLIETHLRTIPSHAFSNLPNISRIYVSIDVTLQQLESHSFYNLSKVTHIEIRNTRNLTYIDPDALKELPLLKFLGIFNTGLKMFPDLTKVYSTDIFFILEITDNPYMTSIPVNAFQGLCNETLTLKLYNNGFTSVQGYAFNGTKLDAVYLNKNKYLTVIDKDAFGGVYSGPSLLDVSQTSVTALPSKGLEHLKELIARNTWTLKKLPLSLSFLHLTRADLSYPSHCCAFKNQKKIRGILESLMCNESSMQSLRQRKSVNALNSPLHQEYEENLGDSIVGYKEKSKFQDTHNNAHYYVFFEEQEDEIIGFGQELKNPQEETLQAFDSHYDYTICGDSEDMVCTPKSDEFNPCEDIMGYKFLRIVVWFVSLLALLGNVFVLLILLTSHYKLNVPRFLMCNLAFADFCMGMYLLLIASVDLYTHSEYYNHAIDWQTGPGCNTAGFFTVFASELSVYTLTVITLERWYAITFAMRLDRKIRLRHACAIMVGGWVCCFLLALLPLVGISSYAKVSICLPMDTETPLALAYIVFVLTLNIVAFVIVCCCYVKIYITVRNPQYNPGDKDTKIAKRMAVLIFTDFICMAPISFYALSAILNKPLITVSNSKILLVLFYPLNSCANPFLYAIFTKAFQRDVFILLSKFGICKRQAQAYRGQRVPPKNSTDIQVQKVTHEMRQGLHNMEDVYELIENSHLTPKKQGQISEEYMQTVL
# Method in brief: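 Cells expressing human TSHR (HEK293) are dispensed in HBSS/HEPES containing 70 uM RO 20-1724, compound is added, then TSH at EC80 (4 nM final). Antibody in lysis buffer follows, 30 minutes at room temperature before HTRF detection.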
# [16] = target: Thyrotropin-releasing hormone receptor (Homo sapiens) (UniProt P34981); assay: qHTS for Small Molecule Agonists and Allosteric Enhancers of Human TRH Receptor: Validation Screen for Agonists (AID 493127;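 active = calcium activation more than 3 SD above the typical response in the agonist read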;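 note: intracellular calcium rise by fluo-8 fluorescence before TRH EC20 addition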); details: TRH receptor agonist cell assay; at 2 µM; active compounds read high
# Sequence of Thyrotropin-releasing hormone receptor (Homo sapiens) (P34981 whole entry, looked up): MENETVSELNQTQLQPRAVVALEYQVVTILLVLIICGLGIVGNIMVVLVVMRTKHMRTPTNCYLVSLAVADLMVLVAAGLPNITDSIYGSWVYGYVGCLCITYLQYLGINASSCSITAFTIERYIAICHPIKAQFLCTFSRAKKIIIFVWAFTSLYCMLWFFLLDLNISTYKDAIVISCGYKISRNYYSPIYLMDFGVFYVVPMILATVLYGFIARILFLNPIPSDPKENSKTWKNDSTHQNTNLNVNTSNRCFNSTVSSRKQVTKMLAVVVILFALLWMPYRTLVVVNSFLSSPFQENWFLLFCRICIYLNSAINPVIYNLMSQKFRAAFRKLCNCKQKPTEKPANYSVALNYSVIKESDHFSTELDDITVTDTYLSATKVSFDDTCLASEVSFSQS
# Method in brief: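 TRHR-expressing cells were plated overnight in serum-containing medium, then loaded with fluo-8 calcium dye at room temperature for 30 min–1.5 h. After a 10 s baseline, compound was pin-transferred and calcium fluorescence (ex 480/em 530) read kinetically for agonist response.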
# [17] = target: Galactokinase (Homo sapiens) (UniProt P51570); assay: qHTS Validation Assay for Inhibitors of Human Galactokinase (GALK) (AID 493189)
# Sequence of Galactokinase (Homo sapiens) (P51570 whole entry, looked up): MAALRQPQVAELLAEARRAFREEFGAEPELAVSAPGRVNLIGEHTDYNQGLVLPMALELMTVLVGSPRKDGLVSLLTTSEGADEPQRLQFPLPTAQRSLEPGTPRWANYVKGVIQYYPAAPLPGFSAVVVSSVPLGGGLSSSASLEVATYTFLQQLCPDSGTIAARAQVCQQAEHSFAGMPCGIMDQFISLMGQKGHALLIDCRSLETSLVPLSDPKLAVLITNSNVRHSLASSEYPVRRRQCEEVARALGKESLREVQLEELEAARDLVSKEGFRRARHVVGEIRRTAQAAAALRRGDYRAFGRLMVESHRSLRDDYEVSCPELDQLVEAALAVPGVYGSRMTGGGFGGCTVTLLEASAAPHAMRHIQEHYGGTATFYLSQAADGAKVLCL
# Method in brief: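 Compounds were pin-transferred into ATP buffer, then GALK-galactose mix was added (final 5 nM enzyme, 100 uM galactose, 35 uM ATP). After 1 h at room temperature, remaining ATP was measured luminescently.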
# [18] = Validation screen for small molecules that induce DNA re-replication in SW480 colon adenocarcinoma cells (AID 504364)
# Method in brief: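 SW480 cells seeded at 250 per well were exposed to compound or DMSO for 48 hr at 37 C, 5% CO2, then stained with Hoechst for 40 min. DNA content per nucleus was imaged (405 nm ex, 500-530 nm em).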
# [19] = target: Voltage-gated inwardly rectifying potassium channel KCNH2 (Homo sapiens) (UniProt Q12809); assay: qHTS Assay for Small Molecule Inhibitors of the Human hERG Channel Activity (AID 588834);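 note: top concentration of the series differs between compounds; lower thallium flux fluorescence means stronger hERG block; nearly all actives have a fitted effect of over 50% in size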
# Method in brief: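 Measured: FluxOR fluorescence after thallium stimulation in U2OS cells transduced with hERG by baculovirus. Compounds pre-incubated around 10 min; medium Opti-MEM with 2% FCS. AC50 from Hill equation.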
# [20] = tested on: Zika virus NS2B-NS3 protease; assay: Primary screen GU AMC qHTS for Zika virus inhibitors (AID 1347154); note: nearly all actives have a fitted effect of over 70% in size
# Method in brief: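 Unlinked Zika NS2B hydrophilic domain/NS3 protease domain noncovalent complex (25 nM final) in 10 mM Tris-HCl pH 8.0, 0.01% Tween 20, with AMC peptide substrate. Fluorescence (ex 340, em 450 nm) change over 15 min, room temperature; percent inhibition fitted to 4-parameter Hill equation.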
# [21] = Counterscreen qHTS for small molecule stabilizers of the endoplasmic reticulum resident proteome: GLuc-NoTag assay (AID 1508627);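 note: SH-SY5Y cells given compound then 100 nM thapsigargin to empty ER calcium; series mostly up to about 76 µM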
# Method in brief: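 SH-SY5Y cells stably expressing constitutively secreted GLuc (no SERCaMP tag) were pre-incubated 5 h, treated with compound for 19 h, then 100 nM thapsigargin for 4 h at 37C; medium GLuc read by coelenterazine luminescence.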
structure (smiles),measurement,setting,value
Cc1ccc(OCC(O)C(C)NC(C)C)c2c1CCC2 (centres undefined),outcome,[1],inactive
same,Potency,[2],inactive
same,Potency,[3],inactive
same,Potency,[4],inactive
same,Potency,[5],2.82 µM (active)
same,Potency,[6],2.82 µM (active)
same,Potency,[7],11.2 µM (active)
same,Potency,[8],1.58 µM (active)
same,Potency,[9],11.2 µM (active)
same,outcome,[10],inactive
same,Potency,[11],inactive
same,Potency,[12],inactive
same,Potency,[13],inactive
same,Potency,[14],inactive
same,outcome,[15],inactive
same,activation,[16],2.81%
same,outcome,[17],inactive
same,outcome,[18],inactive
same,Potency,[19],inactive
same,Potency,[20],inactive
S=C(NCCCc1cnc[nH]1)NCCCN(Cc1ccc(Cl)c(Cl)c1)c1ccc(Br)cn1,Potency,[20],inactive
CC(C)ON(C(C(=O)NO)C(C)C)S(=O)(=O)c1ccc(-c2ccccc2)cc1 (centres undefined),Potency,[20],inactive
same,Potency,[21],inactive
CCCCCCCCCCCCCCCCOCC(CO)OC(C)=O (centres undefined),"activity change, negative = inhibition",[20],15.1% [at 6.83 µM]
